# From PubChem BioAssay
# The list is not random: actives were taken first. Their share in the collection is about 2.4%.
# D2 PAM-1 = HTS Assay for Positive Allosteric Modulators of the Human D2 Dopamine Receptor: Primary Screen for Potentiators; D(2) dopamine receptor (Homo sapiens), P14416; HEK293 T-REx D2, calcium flux, EC20 dopamine potentiation; 340,000 compounds, 0.34% hits; potentiation, % at 10 µM; AID 485347, 2010;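 active = potentiation over 3 SD above the plate norm, cut at about 30% in these data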
#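 Potentiation of an EC20 dopamine calcium response measured kinetically over 180 s, after a preceding 180 s compound-only read flagging agonists. Cells: inducible Hek293 Trex D2 line, 4000/well, cultured overnight at 30 C before dye loading.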
# D2 ag-1 = HTS Assay for Allosteric Agonists of the Human D2 Dopamine Receptor: Primary Screen for Agonists | HEK293 T-REx D2 cells, calcium flux agonist mode | activation, % at 2 µM | 340,000 compounds, 0.53% hits;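 active = activation over 3 SD above normal in the single-dose calcium agonist read, cut at about 30% in these data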
#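 Agonism scored from kinetic calcium signal (1 read/sec, 180 s) following compound pin transfer, after a 10 s baseline. Cells: HEK293 Trex line expressing inducible D2 receptor coupled to calcium, dye-loaded after overnight culture at 30 C.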
# D2 PAM-2 = Beta-Arrestin HTS for Positive Allosteric Modulators of the Human D2 Dopamine Receptor: Potentiators; D(2) dopamine receptor (Homo sapiens), P14416; DiscoveRx D2 beta-arrestin cells, luminescence, 90 min; 100% = 57 uM dopamine signal; potentiation, % (no concentration beside the values); 360,000 compounds, 0.23% hits; AID 624464, 2012; in the data active = potentiation above about 50%; inconclusive = mostly about 30% to 49%
#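 D2 cells co-treated with compound plus 50 nM dopamine (EC20) for 90 min at 37 deg C to detect potentiation. Beta-arrestin recruitment was read as enzyme-fragment luminescence after 1 h at ambient temperature. Full response was set by 57 uM dopamine.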
# D2 antag = HTS Assay for Allosteric Antagonists of the Human D2 Dopamine Receptor: Primary Screen for Antagonists; D(2) dopamine receptor (Homo sapiens), P14416; HEK293 TREx D2 cells, calcium flux, dopamine EC80; inhibition, % at 10 µM; 340,000 compounds, 2% hits; AID 485344, 2010; in the data active = inhibition above about 30%; inactive = below that, where a call was filed
#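 Tetracycline-induced HEK293 T-REx cells expressing D2 force-coupled to calcium signalling were dye-loaded, exposed to compound for 180 s, then challenged with an EC80 of dopamine; calcium flux was followed kinetically for a further 180 s.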
# D2 ag-2 = Beta-Arrestin HTS for Positive Allosteric Modulators of the Human D2 Dopamine Receptor: Agonists; D(2) dopamine receptor (Homo sapiens), P14416; DiscoveRx PathHunter D2 beta-arrestin, luminescence, 90 min; 100% = 57 uM dopamine signal; 360,000 compounds, 0.084% hits; activation, % (concentration not given with the values); in the data active = activation above about 40%; inconclusive = between about 15% and that limit
#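 DiscoveRx PathHunter D2 beta-arrestin cells (2,100/well) attached overnight, then compound-stimulated 90 min at 37 C in HBSS/10 mM HEPES/0.1% Tween-20 buffer; beta-galactosidase complementation read by luminescence after 1 h at ambient temperature. Dopamine 57 uM final (EC100) as control.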
# D3 ag = qHTS of D3 Dopamine Receptor Agonist: D3 Dopamine Receptor B-arrestin Agonist Confirmatory Assay. shares compounds with D2 ag-1. DiscoveRx D3 beta-arrestin cells, luminescence, 90 min. Potency, µM (titrated, usually from 76.9 µM), usual class: activators. 2,300 compounds, 4% hits; also: nearly all actives have a fitted effect of over 70% in size
# Target sequence (P35462 whole entry, looked up): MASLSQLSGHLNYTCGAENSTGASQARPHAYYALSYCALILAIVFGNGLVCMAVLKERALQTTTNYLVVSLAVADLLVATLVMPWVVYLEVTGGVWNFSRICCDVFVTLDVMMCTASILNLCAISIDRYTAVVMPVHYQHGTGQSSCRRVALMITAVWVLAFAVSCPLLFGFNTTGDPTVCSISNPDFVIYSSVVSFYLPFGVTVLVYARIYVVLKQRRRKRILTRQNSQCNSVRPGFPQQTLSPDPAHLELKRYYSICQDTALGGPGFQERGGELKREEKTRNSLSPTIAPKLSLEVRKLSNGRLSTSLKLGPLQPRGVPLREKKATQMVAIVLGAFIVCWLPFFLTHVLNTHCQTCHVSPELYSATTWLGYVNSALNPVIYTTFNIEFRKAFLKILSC
# D2 ag-3 = qHTS of D3 Dopamine Receptor Agonist: D2 Dopamine Receptor B-arrestin Agonist Counterscreen; Potency, µM (doses to about 76.9 µM), hits mostly activators; AID 720507, 2013; 2,300 compounds, 5.9% hits; DiscoveRx PathHunter D2 beta-arrestin, luminescence, 90 min; response scale: percent relative to full dopamine signal; shares compounds with D2 ag-1; also: nearly all actives have a fitted effect of over 70% in size
# Hits are given with their value; 0 = inactive; ? = inconclusive; - = no result shown; ! = not confirmed by another sample. Unless noted, calls follow the shape of the dose curve; as a rule, active = well fitted activation curve with a large enough effect; inconclusive = small, poorly fitted or top-dose-only effect; inactive = flat fitted curve, though single readings scatter.
SMILES,D2 PAM-1,D2 ag-1,D2 PAM-2,D2 antag,D2 ag-2,D3 ag,D2 ag-3
CC1=C(c2ccc(C(C)C)cc2)S(=O)(=O)N=C1N1CCC(C(=O)NCc2ccc(C)o2)CC1,0,0,-,-,-,-,-
CC(C)C(=O)Nc1ccc2c(c1)nc(CCN1CCN(c3ccccn3)CC1)n2C,0,67,0,33,?,?,0
CC(C)(C)OC(=O)N1CCC(NC(=O)c2nc[nH]c2C(=O)N2CCc3ccccc3C2)CC1,-,-,0,-,0,0,0
CCOC(=O)N1CCC(NC(=O)c2ccc(CS(=O)c3cccc(Cl)c3)o2)CC1 (stereo not drawn),0,43.6,0,54.1,0,0,0
COc1ccc2noc3c2c1C(=O)c1ccccc1-3,-,-,0,-,0,-,-
Cc1ccc(S(=O)(=O)N(C)C)cc1NC(=O)COC(=O)CN1C(=O)c2ccccc2C1=O,0,0,0,0,0,0,0
CCSc1ncc(Cl)c(C(=O)N(Cc2ccc(N(C)C)cc2)Cc2ccco2)n1,-,0,-,-,-,-,-
CCN1CCN(c2ncnc3sc(C)c(-c4ccccc4)c23)CC1,-,0,0,0,?,0,18µM
CCC(C)C(=O)N1CCc2cc(-c3csc(N)n3)ccc21 (stereo not drawn),0,0,0,0,0,0,0
O=C(NCC1CCCO1)c1cc(S(=O)(=O)N2CCOCC2)ccc1Cl (stereo not drawn),0,0,0,0,0,-,-
COc1cc2[nH]c3c(=O)n4c(nc3c2cc1OC)SCCC4,0,0,0,0,0,0,0
Cc1cc(C)cc(OC(C)C(=O)Nc2nonc2-c2ccc(Br)cc2)c1 (stereo not drawn),0,0,-,-,-,-,-
CCC(Sc1ncnc2sc3c(c12)CCCC3)C(=O)OC(C)C (stereo not drawn),0,0,-,-,-,-,-
CCn1nnc(NC(=O)c2ccc([N+](=O)[O-])o2)n1,0,0,0,0,0,-,-
CCOc1ccc(NC(=O)CC2C(=O)NCCN2C(=O)Nc2ccccc2)cc1 (stereo not drawn),0,0,0,0,0,0,0
CC1=C(C(=O)Nc2cccc(C(=O)NC3CCCC(C)C3C)c2)SCCO1 (stereo not drawn),0,0,0,0,0,-,-
CN(C)S(=O)(=O)c1cccc(C(=O)NCCNC(=O)c2cccc(S(=O)(=O)N(C)C)c2)c1,0,0,0,0,0,-,-
CS(=O)(=O)Nc1cccc(NC(=O)C2Cc3c(-c4cccc(F)c4)ccnc3O2)c1 (stereo not drawn),-,-,0,-,0,-,-
COCc1ccc(-c2ccc3c(c2)c(C#Cc2ccsc2)c(-c2cc(OC)cc(OC)c2)n3C)cc1,0,0,0,0,0,0,0
CCN(CC)S(=O)(=O)c1cccc(C(=O)Nc2sc3c(c2C#N)CCC(C)C3)c1 (stereo not drawn),0,0,-,-,-,-,-
COc1ccc(S(=O)(=O)/C(C#N)=C/Nc2cccc(F)c2)cc1,0,0,0,0,0,-,-
CCSc1nnc2ccc(-c3ccc(C)cc3)nn12,0,0,0,0,0,-,-
COc1cc(-c2n[nH]c(=S)n2/N=C/c2cccn2C)cc(OC)c1OC,0,0,0,0,0,0,0
COC(=O)c1ccc(N/C=C/C(=O)c2ccccc2)cc1,0,0,0,0,0,0,0
C=CCC(C(=O)Oc1c(C(C)(C)C)cc(C)cc1C(C)(C)C)c1ccccc1 (stereo not drawn),0,0,0,0,0,0,0
SMILES,D2 PAM-1,D2 ag-1,D2 PAM-2,D2 antag,D2 ag-2,D3 ag,D2 ag-3
O=C(CNC(=O)c1ccco1)N/N=C/c1ccc(C(=O)O)cc1,0,0,0,0,0,-,-
CCN(CC)CC(C)CNC(=O)CN1C(=O)CSc2ccc(S(=O)(=O)N3CCOCC3)cc21 (stereo not drawn),0,54!,0,0,0,0,0
COc1ccc(S(=O)(=O)N2CCCC2CNC(=O)C(=O)NC2CCCCCC2)cc1 (stereo not drawn),0,31.1,0,0,0,0,?
COc1ccccc1/C=N/NC(=O)c1ccc(NC(=O)c2ccccc2Br)cc1,0,62.9,0,0,0,0,0
O=c1/c(=C\c2cc([N+](=O)[O-])cc([N+](=O)[O-])c2O)sc2nc3ccccc3n12,0,0,0,31,0,0,0
CC(CCCCCCCCC(=O)O)N(CCO)C(=O)OC(C)(C)C (stereo not drawn),0,0,0,0,0,0,0
CCCCNCCOc1ccccc1-c1ccccc1,0,0,0,69.5,0,0,0
CCCn1c(/C=C/c2ccco2)nc2ccccc21,0,0,0,0,0,0,0
O=C(/C=C/c1ccc(S(=O)(=O)N2CCOCC2)cc1)N1CCN(c2ccc(F)cc2)CC1,0,0,0,0,0,-,-
O=C(CN1CCN(C(c2ccccc2)c2ccccc2)CC1)N1CCN(c2ccccc2)CC1,0,0,0,0,0,-,-
COc1ccc(-c2oc3ncn4nc(COc5ccccc5C)nc4c3c2-c2ccc(OC)cc2)cc1,0,0,-,-,-,-,-
COc1ccc(OC)c(/C=C(/C#N)c2nc(-c3ccc(-c4ccccc4)cc3)cs2)c1,0,0,-,-,-,-,-
O=C(NCc1ccc(Cl)cc1)c1ccc(NC(=O)N2CC3CCCN3c3ccccc32)cc1 (stereo not drawn),0,0,-,-,-,-,-
C=CCN1CCc2nc(N)sc2CC1,0,88,81,89,69,0.089µM,0.045µM
CCOC(=O)C1CCN(c2cc(C)nc3c(-c4ccccc4OC)c(C)nn23)CC1,0,0,-,-,-,-,-
COc1ccc(Cn2c(CCC(=O)Nc3cccc(Cl)c3)nc3cccnc32)cc1,0,0,-,-,-,-,-
C=CC[C@]12CCc3ccccc3C1N(c1ccc(C(=O)OCC)cc1)C2=O (stereo partly drawn),0,0,0,0,0,0,0
Cc1ccc(Cl)cc1NC(=O)COC(=O)c1ccccc1O,0,0,0,0,0,-,-
CC(=O)CSc1nnc(-c2ccc(S(=O)(=O)N3CCCC3)cc2)n1C,0,0,0,0,0,-,-
Cc1coc2cc3oc(=O)c(CCC(=O)NCc4ccccc4Cl)c(C)c3cc12,0,0,-,-,-,-,-
CC(C)(CO)NS(=O)(=O)c1ccc2c(c1)Cc1cc(S(=O)(=O)NC(C)(C)CO)ccc1-2,0,0,0,0,0,0,0
O=C(Cn1ncc2c([nH]c3ccccc32)c1=O)NCCCN1CCN(c2ccccc2)CC1,0,0,0,103,?,0,?
CCC(C(=O)N1CCN(Cc2ccc3c(c2)OCO3)CC1)n1c(=O)[nH]c2ccccc2c1=O (stereo not drawn),0,46.0,0,0,0,0,0
